# Test results as given in PubChem BioAssay (NCATS).
# Results filed as inconclusive are left out. A number with no mark means an inactive call. The source made the active and inactive calls. Calls follow the shape of the dose curve; as a rule, active = well fitted inhibition curve with a large enough effect; inconclusive = small, poorly fitted or top-dose-only effect; inactive = flat fitted curve, though single readings scatter.
# Test system: NIH3T3
# Test: Cytotoxic Profiling of Annotated Libraries Using Quantitative High-Throughput Screening (AID 1296008); also: nearly all actives have a fitted effect of over 60% in size
# Settings: Five cell lines viability, CellTiter-Glo ATP luminescence, 48-72 h; max response: active compounds read low
# Outline: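 Cells exposed to compounds for 48 or 72 hr at 37 degrees Celsius. Viability read as ATP-coupled luminescence with CellTiter-Glo after 10 min at room temperature.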
# % is scaled to controls: 0 for no effect and ±100 for the full control effect.
SMILES,max response [%],outcome
COc1cccc(Cn2ncc3c4sc(S(C)=O)cc4n(C)c3c2=O)c1 (centres undefined),2.83,
CC(C)CC(=O)O[C@@H]1O[C@H](CO)[C@@H](O[C@H]2O[C@H](C)[C@@H](N[C@H]3C=C(CO)[C@@H](O[C@H]4O[C@H](CO)[C@@H](O[C@H]5O[C@H](CO)[C@@H](O[C@H]6O[C@H](CO)[C@@H](O)[C@H](O)[C@H]6O)[C@H](O)[C@H]5O)[C@H](O)[C@H]4O)[C@H](O)[C@H]3O)[C@H](O)[C@H]2O)[C@H](O)[C@H]1O,-2.08,
COc1ccc(C2COc3cc(O)ccc3C2)c(O)c1OC (centres undefined),-7.34,
CCN1CCN(C(=O)N[C@@H](C(=O)N[C@@H]2C(=O)N3[C@@H]2SC(C)(C)[C@@H]3C(=O)O)c2ccccc2)C(=O)C1=O,,inactive
COc1ccc(/C=C/C(N)=O)cc1OC,3.68,
N[C@@H](CC(=O)Nc1ccc(Oc2cc(F)c(F)cc2Br)cc1)C(=O)O,0.0129,
COc1cc(O)cc2c1C(=O)OC(C)C2 (centres undefined),-0.229,
COc1cc(/C=C/C(=O)O[C@@H]2C[C@](O)(C(=O)O)C[C@@H](O)[C@H]2O)ccc1O,1.32,
Cc1cn(C[C@H](N)C(=O)O)c(=O)n(Cc2ccsc2C(=O)O)c1=O,4.32,
CC(O)C1CCC2C3CCC4CC(OC5OC(C(=O)O)C(O)C(O)C5O)CCC4(C)C3CCC12C (centres undefined),-3.21,
C/C=C1/[C@H](O[C@@H]2O[C@H](CO)[C@@H](O)[C@H](O)[C@H]2O)OC=C2C(=O)O[C@@H]3C[C@@H](C(C)CO)[C@H](COC(=O)C[C@H]21)[C@H]3C (some centres undefined),1.25,
COc1ccc(NC(=O)c2ccc(-c3ccc(C(N)=O)cc3C)cc2)cc1N1CCN(C)CC1,4.28,
Cc1cccc(-c2nn3c(c2-c2ccnc4ccc(C(N)=O)cc24)CCC3)n1,-5.67,
CC1(C)CC[C@]2(C(=O)OC3OC(CO)C(O)C(O)C3O)CC[C@]3(C)C(=CCC4[C@@]5(C)C[C@@H](O)[C@H](OC6OC(C(=O)O)C(O)C(O)C6O)C(C)(C)C5CC[C@]43C)[C@@H]2C1 (some centres undefined),-4.63,
O=C(NCC(=O)N1CCCC1)Nc1ccc2ccccc2c1,-1.06,
O=C(c1c2ccccc2cc2ccccc12)N1CCC(N2CCC[C@@H](C(=O)N3CCOCC3)C2)CC1,-3.13,
CC(C)c1ccc2c(c1)C(O)CC1C(C)(CO)CCCC21C (centres undefined),-1.6,
C=CCc1cc(OC)c(OC(C)C(O)c2ccc(O)c(OC)c2)c(OC)c1 (centres undefined),-6.43,
COc1cc(O)cc(O[C@@H]2O[C@H](CO)[C@@H](O[C@@H]3OC[C@](O)(CO)[C@H]3O)[C@H](O)[C@H]2O)c1OC,2.33,
CC1(C)COC(=O)[C@@H]1O[C@@H]1O[C@H](CO)[C@@H](O)[C@H](O)[C@H]1O,0.729,

SMILES,max response [%],outcome
C[C@@H]1O[C@@H](O[C@H]2[C@@H]3C=CO[C@@H](O[C@@H]4O[C@H](CO)[C@@H](O)[C@H](O)[C@H]4O)[C@@H]3[C@@]3(CO)O[C@@H]23)[C@H](O)[C@H](O)[C@H]1OC(=O)/C=C/c1ccc(O)cc1,-3.44,
Cc1c(NC(=O)N2CCOCC2)ccc2c1c1ccccc1n2C(C)C,-1.53,
COC(=O)C1=COC(OC2OC(CO)C(O)C(O)C2O)C2C(COC(=O)/C=C/c3ccc(O)c(O)c3)C(O)C(O)C12 (centres undefined),2.28,
O=C(OC[C@H]1O[C@H](O[C@]2(CO)O[C@H](CO)[C@@H](O)[C@@H]2O)[C@H](O)[C@@H](O)[C@@H]1O)c1ccc(O)cc1,-10.5,
C=CC(C)(O)C1CC2C3(C)CCCC(C)(C)C3C(O)C(O)C2(C)O1 (centres undefined),-13.6,
CC1CC(=O)[C@]2(O)C(C(=O)OCCc3ccc(O)c(O)c3)=CO[C@@H](O[C@@H]3O[C@H](CO)[C@@H](O)[C@H](O)[C@H]3O)[C@H]12 (some centres undefined),0.72,
COc1cc(O)cc2c1C(=O)OC(C)CCCCCCC2 (centres undefined),-11.2,
C=C(C)[C@H]1CC[C@]2(C(=O)O)CC[C@]3(C)C(CCC4[C@@]5(C)CCC(=O)C(C)(C)C5CC[C@]43C)C12 (some centres undefined),-1.29,
OCC1OC(Oc2cc(O)cc(/C=C/c3ccc(OC4OC(CO)C(O)C(O)C4O)cc3O)c2)C(O)C(O)C1O (centres undefined),0.921,
CC(C)[C@](O)(c1ccc2cc(OC(F)F)c(OC(F)F)cc2c1)c1cn[nH]n1,1.17,
C/C=C1/[C@H](O[C@@H]2O[C@H](CO)[C@@H](O)[C@H](O)[C@H]2O)OC=C(C(=O)OC)[C@H]1CC(=O)OCCc1ccc(OC(=O)C[C@@H]2C(C(=O)OC)=CO[C@@H](O[C@@H]3O[C@H](CO)[C@@H](O)[C@H](O)[C@H]3O)/C2=C/C)cc1,2.32,
C/C(=C/CO)CC[C@H]1[C@]2(C)C[C@H](O)CC(C)(C)[C@H]2CC[C@]1(C)O,3.86,
C[C@@H]1O[C@@H](O[C@@H]2\C=C/C=C\C=C/C=C\C[C@H](C)OC(=O)/C=C\[C@H]3O[C@@H]3C[C@H](O)C[C@]3(O)C[C@@H](O)[C@@H](C(=O)O)[C@H](C2)O3)[C@H](O)[C@H](N)[C@@H]1O,3.56,
COc1cc(C)c(C(=O)O[C@@H]2[C@H](O)[C@@H](CO)O[C@H]2n2ccc(=O)[nH]c2=O)c(OC)c1,2.52,
C=C(CCO)C(=O)OCC1OCC(OC(=O)C(=C)CCO[C@@H]2O[C@H](CO)[C@@H](O)[C@H](O)[C@H]2O)C(O)C1O (some centres undefined),-5.54,
COc1ccc(/C=C/C(=O)N2CCCC2)cc1,-2.69,
C[C@@H]1O[C@@H](OC[C@H]2O[C@@H](OCc3ccccc3)[C@H](O)[C@@H](O)[C@@H]2O)[C@H](O)[C@H](O)[C@H]1O,0.0365,
CC(=O)O[C@@H]1C=C2[C@H](CC[C@@]3(C)[C@@]2(O)CC[C@H]2Cc4c([nH]c5ccccc45)[C@@]23C)O[C@@H]1C(C)(C)O,3.65,
Cc1cc(Cn2cnc3c2CC(C(=O)O)N(C(=O)C(c2ccccc2)c2ccccc2)C3)ccc1N(C)C (centres undefined),1.33,
